Records with an inconclusive call do not appear. Activity calls are given as the source filed them. Unless noted, calls follow the shape of the dose curve; as a rule, active = well fitted curve in the direction sought with a large enough effect in the repeat runs; inconclusive = weak or mixed curves; inactive = no such curve, though single readings can be large; an effect the other way counts as inactive or inconclusive.
Columns and labels:
[1] = qHTS assay for small molecule agonists of the p53 signaling pathway (AID 651631; calls by dose curve; also: nearly all actives have a fitted effect of over 15% in size)
Procedure, shortened: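 Readout was fluorescence from the LiveBLAzer FRET substrate, applied for 2 h at room temperature after 16 h compound exposure at 37 °C. Cells were the p53RE-bla HCT-116 line, with beta-lactamase driven by p53 response elements.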

[2] = qHTS assay for small molecules that induce genotoxicity in human embryonic kidney cells expressing luciferase-tagged ATAD5 (AID 651632); also: nearly all actives have a fitted effect of over 15% in size
Procedure, shortened: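 Test compounds were delivered by pin tool onto HEK293T reporter cells (2,000/well) expressing ATAD5 fused to luciferase. After 16 hr at 37C, 5% CO2, Amplite was added for 30 min at room temperature and luminescence was measured.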

[3] = qHTS assay for small molecule agonists of the p53 signaling pathway - cell viability (AID 651633; calls by dose curve; also: series mostly up to about 83 µM; nearly all actives have a fitted effect of over 30% in size)
Procedure, shortened: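 Viability counter-read: CellTiter-Glo luminescence (30 min, room temperature) in the same p53RE-bla plates. These plates had been exposed to compounds for 16 h at 37 C.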

[4] = qHTS assay for small molecules that induce genotoxicity in human embryonic kidney cells expressing luciferase-tagged ATAD5 - cell viability (AID 651634; calls by dose curve; also: nearly all actives have a fitted effect of over 25% in size)
Procedure, shortened: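 Quantitative high-throughput format. HEK293T cells expressing ATAD5 fused to luciferase were plated at 2,000 cells/well and treated 15.5 hr with compound versus DMSO. Viability was determined by fluorescent live-cell protease substrate, 30 min at 37C.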

[5] = qHTS assay for small molecule disruptors of the mitochondrial membrane potential - cell viability (AID 720634; calls by dose curve;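 also: human HepG2 liver cancer cells; series mostly up to about 83 µM; nearly all actives have a fitted effect of over 20% in size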)
Procedure, shortened: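 Same-well counter-screen: following the MMP dye addition, CellTiter-Glo was added to 1 hr compound-treated HepG2 cells and luminescence read after 30 min at room temperature.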

[6] = qHTS assay for small molecule disruptors of the mitochondrial membrane potential (AID 720635)
Procedure, shortened: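 Mitochondrial membrane potential tracked with Mito-MPS dye, red aggregates (ex 540/em 590 nm) against green monomers (ex 490/em 535 nm). Compound treatment 1 hr at 37C, dye 30 min in HepG2.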

[7] = qHTS assay to test for compound auto fluorescence at 590 nm (red) in HepG2 cells (AID 720674)
Procedure, shortened: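 We screened compounds on adherent HepG2 cells, incubating them for an hour at 37 C in 5% CO2 before reading emission at 590 nm under 540 nm excitation; values reflect equivalence to Rose Bengal sodium fluorescence.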

[8] = qHTS assay to test for compound auto fluorescence at 535 nm (green) in HepG2 cells (AID 720675)
[9] = qHTS assay to test for compound auto fluorescence at 460 nm (blue) in HEK293 cells (AID 720678)
Procedure, shortened: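 Blue read-out at excitation 405 nm and emission 460 nm follows overnight compound exposure of HEK293 cells at 37C in 5% CO2. Activity is given as auto fluorescence equivalency to triamterene.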

[10] = qHTS assay to test for compound auto fluorescence at 590 nm (red) in HEK293 cells (AID 720679)
Procedure, shortened: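 Red channel, Ex/Em 540/590nm; signal expressed as equivalency to Rose Bengal sodium. HEK293, 2,000 cells/well, 10% dialyzed FBS; 23 nL compound pinned after 4-5 hr attachment; overnight 37C/5% CO2 before reading.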

[11] = qHTS assay to test for compound auto fluorescence at 535 nm (green) in HEK293 cells (AID 720680)
[12] = qHTS assay to test for compound auto fluorescence at 460 nm (blue) in HEK293 cell free culture (AID 720681)
Procedure, shortened: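 Blue fluorescence (Ex 405/Em 460 nm, triamterene-equivalent) was read immediately after pin transfer of compound or DMSO into medium (DMEM, 10% FBS) without cells.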

[13] = qHTS assay to test for compound auto fluorescence at 535 nm (green) in HEK293 cell free culture (AID 720682)
Procedure, shortened: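 Compounds were pin-transferred into cell-free DMEM with 10% FBS, and green fluorescence was read at excitation 485 nm and emission 535 nm. Intensities were expressed as fluorescein-equivalent values.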

[14] = qHTS assay to test for compound auto fluorescence at 590 nm (red) in HEK293 cell free culture (AID 720683)
Procedure, shortened: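 Red-channel autofluorescence of compounds in culture medium (DMEM, 10% FBS), no cells, measured at 540/590 nm. Rose Bengal sodium is the reference fluorophore for equivalence.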

[15] = qHTS assay to test for compound auto fluorescence at 590 nm (red) in HepG2 cell free culture (AID 720684)
Procedure, shortened: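 Cell-free; medium MEM + 10% FBS; compound or DMSO added by pintool; read Ex 540/Em 590 nm; Rose Bengal sodium as red reference fluorophore.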

[16] = qHTS assay to test for compound auto fluorescence at 460 nm (blue) in HepG2 cell free culture (AID 720685)
Procedure, shortened: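 Cell-free plates of MEM plus 10% FBS received 23 nL compound or DMSO vehicle; blue-channel (405/460 nm) intensity scored against triamterene as reference fluorophore.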

[17] = qHTS assay to test for compound auto fluorescence at 535 nm (green) in HepG2 cell free culture (AID 720686)
[18] = qHTS assay to test for compound auto fluorescence at 460 nm (blue) in HepG2 cells (AID 720687)
Procedure, shortened: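 Blue-channel autofluorescence (Ex/Em 405/460 nm, triamterene-equivalent) was measured after 1 hr compound exposure at 37 C, 5% CO2. Cells were HepG2, plated overnight at 37 C in MEM plus 10% FBS.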

[19] = target: Glucocorticoid receptor (Homo sapiens) (UniProt P04150); experiment: qHTS assay to identify small molecule agonists of the glucocorticoid receptor (GR) signaling pathway (AID 720691; active = well fitted activation curve with a large enough effect in the signal ratio in the repeat runs, not every such curve was filed as active; the % refers to the signal ratio)
Procedure, shortened: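 A HeLa cervical cancer line expressing GR and a glucocorticoid response element-driven beta-lactamase gene is treated with compounds for 18 h; LiveBLAzer B/G FRET substrate is then applied and fluorescence read.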

[20] = target: Glucocorticoid receptor (Homo sapiens) (UniProt P04150); experiment: qHTS assay to identify small molecule antagonists of the glucocorticoid receptor (GR) signaling pathway (AID 720692; active = well fitted inhibition curve with a large enough effect in the signal ratio in the repeat runs, not every such curve was filed as active; the % refers to the signal ratio)
Procedure, shortened: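 GRE-bla HeLa line, dex-stimulated (5 nM final). Compound exposure 18 h, 37 C. Beta-lactamase FRET read after 2 h RT substrate.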

[21] = qHTS assay for identifying genotoxic compounds that show differential cytotoxicity against isogenic chicken DT40 cell lines with known DNA damage response pathways - wild type cell line (AID 743012); also: nearly all actives have a fitted effect of over 60% in size
Procedure, shortened: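 300 wt DT40 cells/well; cpd (DMSO) pintool-transferred after ~0.5 h at 37 C/5% CO2; 40 h incubation; CellTiter-Glo added, 30 min RT; luminescence read.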

[22] = qHTS assay for identifying genotoxic compounds that show differential cytotoxicity against isogenic chicken DT40 cell lines with known DNA damage response pathways - Rev3 mutant cell line (AID 743014); also: nearly all actives have a fitted effect of over 55% in size
[23] = qHTS assay for identifying genotoxic compounds that show differential cytotoxicity against isogenic chicken DT40 cell lines with known DNA damage response pathways - Rad54/Ku70 mutant cell line (AID 743015); also: nearly all actives have a fitted effect of over 60% in size
[24] = qHTS assay to identify small molecule antagonists of the androgen receptor (AR) signaling pathway - cell viability counter screen (AID 743033; also: nearly all actives have a fitted effect of over 45% in size)

Measured: Potency

Glucocorticoid receptor (Homo sapiens), sequence (P04150 whole entry, looked up): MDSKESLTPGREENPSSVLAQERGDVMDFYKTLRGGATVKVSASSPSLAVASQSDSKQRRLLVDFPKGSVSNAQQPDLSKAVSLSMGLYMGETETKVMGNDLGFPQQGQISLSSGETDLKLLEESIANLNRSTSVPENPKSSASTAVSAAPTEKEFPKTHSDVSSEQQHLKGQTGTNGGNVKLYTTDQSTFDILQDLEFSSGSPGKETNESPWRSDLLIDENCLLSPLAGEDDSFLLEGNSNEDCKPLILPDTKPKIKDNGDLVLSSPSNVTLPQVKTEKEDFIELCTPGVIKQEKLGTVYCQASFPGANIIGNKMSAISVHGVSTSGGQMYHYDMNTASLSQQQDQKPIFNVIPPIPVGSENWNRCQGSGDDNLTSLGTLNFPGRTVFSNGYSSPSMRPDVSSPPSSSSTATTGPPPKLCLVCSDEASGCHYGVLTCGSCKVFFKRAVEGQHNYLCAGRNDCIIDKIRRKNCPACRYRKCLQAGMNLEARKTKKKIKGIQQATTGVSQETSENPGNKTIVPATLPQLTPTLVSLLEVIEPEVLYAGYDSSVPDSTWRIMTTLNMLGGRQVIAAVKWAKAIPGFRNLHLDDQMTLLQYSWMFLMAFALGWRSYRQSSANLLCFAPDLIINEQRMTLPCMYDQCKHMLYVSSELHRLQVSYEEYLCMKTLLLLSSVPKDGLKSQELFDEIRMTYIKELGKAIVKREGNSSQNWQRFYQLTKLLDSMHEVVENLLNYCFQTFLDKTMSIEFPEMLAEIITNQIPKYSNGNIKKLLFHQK

CCCN1CCC[C@H](c2cccc(O)c2)C1
inactive: all assays above
